Data reported in PubChem BioAssay (EPA / NIEHS).
Several values for one entry are separate records, joined by “and”; a condition that tells them apart may be missing. Equal entries are not always repeated. Results filed as inconclusive are left out. Some compounds were tested as several samples or in several runs, with calls that do not always agree. Activity calls are given as the source filed them. Rule for the calls: active = hit-call score of the fitted dose curve at least 0.9, where 1 is the maximum; inconclusive = response in the unintended direction; inactive = score below 0.9.

Biological target: human Peroxisome Proliferator-activated Receptor alpha (PPARa), PPARA (gene 5465) (UniProt Q07869)
Sequence (Q07869 whole entry, looked up): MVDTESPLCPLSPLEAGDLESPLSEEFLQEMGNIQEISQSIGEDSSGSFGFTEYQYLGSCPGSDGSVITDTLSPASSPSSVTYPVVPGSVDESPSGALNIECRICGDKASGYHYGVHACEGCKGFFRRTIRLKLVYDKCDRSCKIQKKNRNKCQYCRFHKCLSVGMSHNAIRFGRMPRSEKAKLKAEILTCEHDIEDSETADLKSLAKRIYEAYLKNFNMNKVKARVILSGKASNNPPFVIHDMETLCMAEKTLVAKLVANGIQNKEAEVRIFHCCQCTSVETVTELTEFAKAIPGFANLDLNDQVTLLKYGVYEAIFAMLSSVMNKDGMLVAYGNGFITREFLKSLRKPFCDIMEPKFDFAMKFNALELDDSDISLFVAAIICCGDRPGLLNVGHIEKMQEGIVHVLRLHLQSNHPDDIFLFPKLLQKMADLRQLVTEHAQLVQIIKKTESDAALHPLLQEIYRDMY
Experiment: NVS_NR_hPPARa: NovaScreen (NVS) Nuclear Receptor Binding Assay for human Peroxisome Proliferator-activated Receptor alpha (PPARa) (AID 2283359);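 note: activity means loss of TR-FRET signal versus DMSO baseline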
Procedure, shortened: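 One-hour incubation, cell-free extracted protein, TR-FRET binding readout; signal loss vs DMSO scored. Screen: 25 uM duplicates, confirmatory dose series for actives.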

SMILES	outcome
CCOP(=S)(OCC)SCSCC	inactive
O=P(OCC(Br)CBr)(OCC(Br)CBr)OCC(Br)CBr (stereo not drawn)	inactive
CC1(C)CN=C(NN=C(/C=C/c2ccc(C(F)(F)F)cc2)/C=C/c2ccc(C(F)(F)F)cc2)NC1	inactive
O=P(Oc1ccccc1)(Oc1ccccc1)Oc1ccccc1	inactive
ClC1=C(Cl)C2(Cl)C3C(Cl)C(Cl)CC3C1(Cl)C2(Cl)Cl (stereo not drawn)	inactive
O=C(CBr)OCc1ccccc1	inactive

Biological target: PGR (gene 5241) (UniProt P06401)
Sequence (P06401 whole entry, looked up): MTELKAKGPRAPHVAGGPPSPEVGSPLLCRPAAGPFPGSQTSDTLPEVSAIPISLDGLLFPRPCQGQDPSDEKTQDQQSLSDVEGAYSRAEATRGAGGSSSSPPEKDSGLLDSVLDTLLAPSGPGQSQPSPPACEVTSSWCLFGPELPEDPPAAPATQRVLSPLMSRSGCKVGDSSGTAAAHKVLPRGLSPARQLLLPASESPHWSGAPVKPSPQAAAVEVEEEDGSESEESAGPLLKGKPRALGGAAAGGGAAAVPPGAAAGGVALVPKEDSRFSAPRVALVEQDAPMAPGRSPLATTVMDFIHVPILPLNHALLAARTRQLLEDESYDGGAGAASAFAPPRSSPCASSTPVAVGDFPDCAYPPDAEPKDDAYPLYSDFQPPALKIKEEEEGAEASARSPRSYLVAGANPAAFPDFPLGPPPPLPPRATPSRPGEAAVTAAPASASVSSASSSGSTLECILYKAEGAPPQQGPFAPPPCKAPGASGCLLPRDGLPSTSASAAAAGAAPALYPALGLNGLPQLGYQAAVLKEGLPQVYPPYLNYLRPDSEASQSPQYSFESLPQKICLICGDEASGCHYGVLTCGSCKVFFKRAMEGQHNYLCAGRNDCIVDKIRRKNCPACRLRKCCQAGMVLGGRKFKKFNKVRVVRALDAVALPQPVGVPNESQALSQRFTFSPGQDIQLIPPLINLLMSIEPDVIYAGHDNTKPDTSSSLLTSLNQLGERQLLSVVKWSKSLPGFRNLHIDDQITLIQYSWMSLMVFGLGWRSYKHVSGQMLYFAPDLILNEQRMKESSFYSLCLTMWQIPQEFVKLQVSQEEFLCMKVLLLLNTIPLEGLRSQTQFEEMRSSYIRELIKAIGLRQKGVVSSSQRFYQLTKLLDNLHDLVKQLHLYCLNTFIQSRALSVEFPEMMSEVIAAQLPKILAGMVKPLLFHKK
Experiment: NVS_NR_hPR: NovaScreen (NVS) Nuclear Receptor Binding Assay for human Progestron Receptor (PR) (AID 2283360);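 note: active means loss of bound radioligand signal versus DMSO baseline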
Procedure, shortened: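 Cell-free radioligand binding using receptor protein extracted from T47D cells, read by scintillation counting 18 hours after dosing. Loss of signal relative to DMSO baseline indicates displacement; primary screen single concentration 25 uM in duplicate, actives followed in concentration series.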

SMILES	outcome
Nc1cc2c3c(c1)C(c1ccccc1)=N[C@@H](NC(=O)c1cccnc1)C(=O)N3CC2	inactive
CCCCN(CCCC)SN(C)C(=O)Oc1cccc2c1OC(C)(C)C2	inactive
CCOP(=S)(Oc1ccc([N+](=O)[O-])cc1)c1ccccc1 (stereo not drawn)	inactive

Biological target: Retinoic acid receptor alpha (Homo sapiens) (UniProt P10276)
Sequence (P10276 whole entry, looked up): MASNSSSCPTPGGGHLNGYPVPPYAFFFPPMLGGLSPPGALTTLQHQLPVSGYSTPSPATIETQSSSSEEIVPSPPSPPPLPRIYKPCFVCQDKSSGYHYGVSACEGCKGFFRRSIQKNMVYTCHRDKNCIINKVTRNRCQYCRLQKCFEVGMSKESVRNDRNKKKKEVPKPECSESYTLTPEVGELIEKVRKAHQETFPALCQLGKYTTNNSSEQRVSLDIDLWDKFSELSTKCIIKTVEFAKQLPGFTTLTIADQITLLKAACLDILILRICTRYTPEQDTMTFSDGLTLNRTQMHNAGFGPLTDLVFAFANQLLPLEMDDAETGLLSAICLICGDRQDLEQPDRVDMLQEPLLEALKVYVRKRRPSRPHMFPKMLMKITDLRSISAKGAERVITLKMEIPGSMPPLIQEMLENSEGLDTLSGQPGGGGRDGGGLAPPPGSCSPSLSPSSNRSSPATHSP
Experiment: NVS_NR_hRARa_Agonist: NovaScreen (NVS) Nuclear Receptor Binding Assay for human Retinoic Acid Alpha Receptor Agonism (RAR) (AID 2283361)
Procedure, shortened: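 Compounds screened at 25 uM, duplicate, then in concentration series if active. Detection: TR-FRET gain of signal versus DMSO after 2 h with cell-free extracted RARα.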

SMILES	outcome
CCCCOCCOP(=O)(OCCOCCCC)OCCOCCCC	inactive
CCCCc1ccc(O)cc1	inactive
c1ccc2c(c1)Nc1ccccc1S2	inactive

Biological target: Glucocorticoid receptor (Homo sapiens) (UniProt P04150)
Experiment: NVS_NR_hGR: NovaScreen (NVS) Nuclear Receptor Binding Assay for human Glucocorticoid Receptor (GR) (AID 2283363);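 for AC50: activity is loss of specific radioligand binding signal relative to DMSO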
Procedure, shortened: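 Single-readout cell-free binding: radioligand plus extracted receptor, 16-hour dosing, filter radiodetection; 25 uM duplicate primary, concentration series secondary.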

SMILES	AC50	outcome
CCCCC(CC)COC(=O)c1c(Br)c(Br)c(Br)c(Br)c1C(=O)OCC(CC)CCCC (stereo not drawn)	6.58 µM (active) and 6.59 µM (active)	
CCC(C)(C)c1ccc(O)cc1		inactive
ClC1=C(Cl)C2(Cl)C3C(Cl)C(Cl)CC3C1(Cl)C2(Cl)Cl (stereo not drawn)		inactive
CCCCCCCc1ccc(O)cc1	33.3 µM (active)	inactive

Biological target: Nuclear receptor subfamily 1 group I member 2 (Homo sapiens) (UniProt O75469)
Sequence (O75469 whole entry, looked up): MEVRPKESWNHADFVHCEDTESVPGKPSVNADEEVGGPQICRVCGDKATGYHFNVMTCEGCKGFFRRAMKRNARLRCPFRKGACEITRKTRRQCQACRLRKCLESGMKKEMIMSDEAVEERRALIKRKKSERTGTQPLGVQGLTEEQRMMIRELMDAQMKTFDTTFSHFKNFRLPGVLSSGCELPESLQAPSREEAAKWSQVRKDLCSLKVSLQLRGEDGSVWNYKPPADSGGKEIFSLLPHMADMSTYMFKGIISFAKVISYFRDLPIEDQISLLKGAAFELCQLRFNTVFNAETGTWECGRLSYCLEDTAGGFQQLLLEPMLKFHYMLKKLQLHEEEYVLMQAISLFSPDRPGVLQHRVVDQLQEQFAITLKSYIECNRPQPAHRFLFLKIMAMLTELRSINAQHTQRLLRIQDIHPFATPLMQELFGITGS
Experiment: NVS_NR_hPXR: NovaScreen (NVS) Nuclear Receptor Binding Assay for human Pregnane X Receptor (PXR) (AID 2283365);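 note: a drop in FRET signal versus DMSO baseline means the compound binds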
Procedure, shortened: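 Human PXR protein, cell-free; compound added, incubated 2 h, TR-FRET read. Signal decrease vs DMSO = binding. Screened 25 uM duplicate, actives re-run as dilution series.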

SMILES	AC50	outcome
O=P(OCC(Br)CBr)(OCC(Br)CBr)OCC(Br)CBr (stereo not drawn)	0.423 µM (active)	
CC1(C)CN=C(NN=C(/C=C/c2ccc(C(F)(F)F)cc2)/C=C/c2ccc(C(F)(F)F)cc2)NC1	7.48 µM (active)	
CCCCN(CC)C(=O)SCCC		inactive
CC(C)(C)N(NC(=O)c1ccc(Cl)cc1)C(=O)c1ccccc1		inactive
CCCCOCCOP(=O)(OCCOCCCC)OCCOCCCC	5.67 µM (active)	
CCCCCCCc1ccc(O)cc1		inactive
O=NN1CCCC1		inactive

Biological target: guinea pig Sigma Receptor, Non-selective Binding, SIGMAR1 (gene 100135589) (UniProt Q60492)
Sequence (Q60492 whole entry, looked up): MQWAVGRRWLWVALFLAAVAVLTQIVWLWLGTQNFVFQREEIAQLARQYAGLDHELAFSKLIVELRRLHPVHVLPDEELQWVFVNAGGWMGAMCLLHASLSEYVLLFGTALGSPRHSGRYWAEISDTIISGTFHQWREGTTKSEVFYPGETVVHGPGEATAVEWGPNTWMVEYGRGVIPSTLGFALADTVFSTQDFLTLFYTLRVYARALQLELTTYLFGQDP
Experiment: NVS_OR_gSIGMA_NonSelective: NovaScreen (NVS) Nuclear Receptor Binding Assay for guinea pig Sigma Receptor, Non-selective Binding (AID 2283367)
Procedure, shortened: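 Test chemicals were screened in duplicate at 25 uM, then in concentration series if active, against radioligand binding to guinea pig brain membranes; filtration and scintillation counting at 1 h measured remaining bound ligand.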

SMILES	outcome	AC50
CCN(CC)c1ccccc1	inactive	
CCCCN(CCCC)SN(C)C(=O)Oc1cccc2c1OC(C)(C)C2		4.72 µM (active)
c1ccc2c(c1)Nc1ccccc1S2	inactive	

Biological target: Peroxisome proliferator-activated receptor gamma (Homo sapiens) (UniProt P37231)
Sequence (P37231 whole entry, looked up): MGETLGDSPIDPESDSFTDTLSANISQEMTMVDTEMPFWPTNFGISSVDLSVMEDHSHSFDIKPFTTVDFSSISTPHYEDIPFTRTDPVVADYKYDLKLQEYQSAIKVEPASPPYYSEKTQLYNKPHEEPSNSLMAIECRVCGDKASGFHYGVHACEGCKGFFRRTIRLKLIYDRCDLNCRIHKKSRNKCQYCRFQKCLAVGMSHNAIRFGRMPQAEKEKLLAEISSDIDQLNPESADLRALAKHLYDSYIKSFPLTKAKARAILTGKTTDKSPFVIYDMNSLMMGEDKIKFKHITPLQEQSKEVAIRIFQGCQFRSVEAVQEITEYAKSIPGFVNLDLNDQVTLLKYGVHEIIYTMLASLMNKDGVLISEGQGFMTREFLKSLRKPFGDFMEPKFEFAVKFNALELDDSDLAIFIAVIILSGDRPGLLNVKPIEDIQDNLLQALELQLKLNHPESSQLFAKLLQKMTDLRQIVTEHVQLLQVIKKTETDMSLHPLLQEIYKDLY
Experiment: NVS_NR_hPPARg: NovaScreen (NVS) Nuclear Receptor Binding Assay for human Peroxisome Proliferator-activated Receptor gamma (PPARg) (AID 2283370)
Procedure, shortened: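 Chemicals were tested first in duplicate at 25 uM, then in concentration series if active. Binding to cell-free PPARg protein was measured by fluorescence polarization after 2 h, with loss of signal scored against DMSO.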

SMILES	outcome	AC50
CCOP(=S)(OCC)SCSCC	inactive	
c1ccc(OP(Oc2ccccc2)Oc2ccccc2)cc1	inactive	
CC1(C)CN=C(NN=C(/C=C/c2ccc(C(F)(F)F)cc2)/C=C/c2ccc(C(F)(F)F)cc2)NC1	inactive	
O=P(Oc1ccccc1)(Oc1ccccc1)Oc1ccccc1		0.00229 µM (active)
CCCCN(CC)C(=O)SCCC	inactive	
CCCCN(CCCC)SN(C)C(=O)Oc1cccc2c1OC(C)(C)C2	inactive	
CCNc1nc(Cl)nc(NC(C)(C)C)n1		0.0134 µM (active)
ClC1=C(Cl)C2(Cl)C3C(Cl)C(Cl)CC3C1(Cl)C2(Cl)Cl (stereo not drawn)	inactive	
CCCCCCCc1ccc(O)cc1	inactive	
O=NN1CCCC1	inactive	
CC(C)(C)OOC(C)(C)C	inactive	
Nc1ccc2ccccc2c1	inactive	
CCOC(=O)c1ccccc1N	inactive	
O=c1ssc(Cl)c1Cl	inactive	
c1ccc2c(c1)Nc1ccccc1S2	inactive	

Biological target: human Dopamine Transporter (DAT), SLC6A3 (gene 6531) (UniProt Q01959)
Sequence (Q01959 whole entry, looked up): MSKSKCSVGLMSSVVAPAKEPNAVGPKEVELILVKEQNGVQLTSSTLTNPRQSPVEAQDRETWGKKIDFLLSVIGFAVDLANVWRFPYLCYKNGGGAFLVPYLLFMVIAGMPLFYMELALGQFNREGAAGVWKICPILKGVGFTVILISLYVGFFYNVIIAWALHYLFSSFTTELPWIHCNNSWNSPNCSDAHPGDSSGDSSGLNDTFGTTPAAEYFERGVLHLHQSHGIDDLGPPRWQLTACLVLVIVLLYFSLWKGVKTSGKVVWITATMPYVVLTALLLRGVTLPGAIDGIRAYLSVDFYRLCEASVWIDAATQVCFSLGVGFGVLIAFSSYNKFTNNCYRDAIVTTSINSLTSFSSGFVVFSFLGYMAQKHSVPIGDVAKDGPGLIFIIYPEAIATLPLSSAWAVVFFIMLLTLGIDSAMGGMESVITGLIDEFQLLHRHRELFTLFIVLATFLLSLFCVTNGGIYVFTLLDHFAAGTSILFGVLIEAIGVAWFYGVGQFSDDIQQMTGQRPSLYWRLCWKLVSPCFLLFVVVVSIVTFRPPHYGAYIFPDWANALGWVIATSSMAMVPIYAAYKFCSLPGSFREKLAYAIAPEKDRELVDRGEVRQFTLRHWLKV
Experiment: NVS_TR_hDAT: NovaScreen (NVS) Transporter Assay for human Dopamine Transporter (DAT) (AID 2283374);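 note: activity means loss of bound radioligand signal relative to DMSO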
Procedure, shortened: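 Extracted human SLC6A3 protein incubated 1 h with radioligand and test chemical; bound fraction separated on filters and counted. Single 25 uM duplicate screen preceded concentration-response follow-up; positive and negative controls on every plate.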

SMILES	outcome	AC50
c1ccc(OP(Oc2ccccc2)Oc2ccccc2)cc1	inactive	
O=P(Oc1ccccc1)(Oc1ccccc1)Oc1ccccc1		11.3 µM (active)
CCC(C)(C)c1ccc(O)cc1		10 µM (active)
CCCCCCCc1ccc(O)cc1		6.26 µM (active)
Nc1ccc2ccccc2c1		12.9 µM (active)
O=c1ssc(Cl)c1Cl		14.5 µM (active)

Biological target: human Norepinephrine Transporter (NET), SLC6A2 (gene 6530) (UniProt P23975)
Sequence (P23975 whole entry, looked up): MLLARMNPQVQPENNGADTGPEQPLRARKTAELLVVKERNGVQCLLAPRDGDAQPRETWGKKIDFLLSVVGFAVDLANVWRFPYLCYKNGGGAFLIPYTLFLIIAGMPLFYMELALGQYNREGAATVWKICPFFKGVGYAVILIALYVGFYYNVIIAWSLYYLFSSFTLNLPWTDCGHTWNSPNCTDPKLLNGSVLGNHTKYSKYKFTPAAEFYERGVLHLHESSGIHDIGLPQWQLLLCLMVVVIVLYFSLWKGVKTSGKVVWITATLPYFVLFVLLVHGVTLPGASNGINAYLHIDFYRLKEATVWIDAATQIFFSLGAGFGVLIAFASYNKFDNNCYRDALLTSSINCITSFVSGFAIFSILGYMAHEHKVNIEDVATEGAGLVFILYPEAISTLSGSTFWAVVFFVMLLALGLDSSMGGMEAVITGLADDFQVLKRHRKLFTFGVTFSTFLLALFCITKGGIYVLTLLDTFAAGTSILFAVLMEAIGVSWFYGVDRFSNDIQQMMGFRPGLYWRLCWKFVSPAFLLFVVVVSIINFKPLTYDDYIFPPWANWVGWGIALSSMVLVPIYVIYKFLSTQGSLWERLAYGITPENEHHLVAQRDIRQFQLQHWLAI
Experiment: NVS_TR_hNET: NovaScreen (NVS) Transporter Assay for human Norepinephrine Transporter (NET) (AID 2283377);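 note: cell-free membrane protein extracted from CHO cells expressing human NET; displacement of radioligand from human NET seen as loss of scintillation signal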
Procedure, shortened: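 In this cell-free binding screen, chemicals at 25 uM (duplicate) compete with a radioligand for CHO-derived human NET over 1 hour, with filter-based radiodetection.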

SMILES	AC50
CC1(C)CN=C(NN=C(/C=C/c2ccc(C(F)(F)F)cc2)/C=C/c2ccc(C(F)(F)F)cc2)NC1	1.6 µM (active)
CCC(C)(C)c1ccc(O)cc1	16.1 µM (active)
Nc1ccc2ccccc2c1	5.64 µM (active)
O=c1ssc(Cl)c1Cl	18.3 µM (active)
c1ccc2c(c1)Nc1ccccc1S2	6.58 µM (active)

Biological target: mouse Estrogen Receptor alpha (Era), Esr1 (gene 13982) (UniProt P19785)
Sequence (P19785 whole entry, looked up): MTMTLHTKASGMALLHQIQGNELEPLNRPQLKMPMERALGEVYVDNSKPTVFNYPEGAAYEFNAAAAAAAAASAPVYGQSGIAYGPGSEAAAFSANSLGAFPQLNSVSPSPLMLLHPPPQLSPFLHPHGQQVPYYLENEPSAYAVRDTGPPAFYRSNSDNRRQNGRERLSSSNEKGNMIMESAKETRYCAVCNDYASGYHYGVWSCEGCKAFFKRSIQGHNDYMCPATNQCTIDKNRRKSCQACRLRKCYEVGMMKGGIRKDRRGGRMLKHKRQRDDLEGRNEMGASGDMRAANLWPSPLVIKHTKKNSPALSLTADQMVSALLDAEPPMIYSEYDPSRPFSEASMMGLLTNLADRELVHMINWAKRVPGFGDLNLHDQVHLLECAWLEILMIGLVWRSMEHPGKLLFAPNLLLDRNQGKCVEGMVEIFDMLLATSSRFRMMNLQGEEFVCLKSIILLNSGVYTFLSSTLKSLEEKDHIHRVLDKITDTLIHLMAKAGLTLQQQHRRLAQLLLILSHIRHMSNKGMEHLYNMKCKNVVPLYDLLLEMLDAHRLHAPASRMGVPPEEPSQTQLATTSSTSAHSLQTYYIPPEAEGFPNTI
Experiment: NVS_NR_mERa: NovaScreen (NVS) Nuclear Receptor Binding Assay for mouse Estrogen Receptor alpha (Era) (AID 2283378);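 note: hit means loss of bound radioligand signal relative to DMSO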
Procedure, shortened: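 Extracted mouse Era incubated with tritiated or iodinated radioligand plus test chemical, 18 h. Bound fraction separated on filters, counted by scintillation. DMSO = negative control/baseline; duplicate single-point at 25 uM, then concentration-response follow-up.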

SMILES	outcome	AC50
c1ccc(OP(Oc2ccccc2)Oc2ccccc2)cc1	inactive	
CCCCN(CC)C(=O)SCCC	inactive	
CCCCN(CCCC)SN(C)C(=O)Oc1cccc2c1OC(C)(C)C2	inactive	
CCNc1nc(Cl)nc(NC(C)(C)C)n1	inactive	
CCOP(=S)(Oc1ccc([N+](=O)[O-])cc1)c1ccccc1 (stereo not drawn)	inactive	
CCC(C)(C)c1ccc(O)cc1		25 µM (active)
ClC1=C(Cl)C2(Cl)C3C(Cl)C(Cl)CC3C1(Cl)C2(Cl)Cl (stereo not drawn)	inactive	
CCCCCCCc1ccc(O)cc1	inactive	4.96 µM (active) and 14.5 µM (active)
CCCCc1ccc(O)cc1	inactive	
